According to PubChem BioAssay AID1209 (Sanford-Burnham Center for Chemical Genomics, 2008):
Values joined by “and” are separate entries in the source; they are usually repeats but may differ in a detail not shown here. Equal entries are not always repeated. The campaign covered roughly 190,000 compounds. About 810 (0.43%) were called active. This is one part of a sample in which actives are shown more often than they occur. Cut-off read from the data, not from the text of the source: active = inhibition above about 50%; inactive = the rest.

target: Mannose-6-phosphate isomerase (Homo sapiens) (UniProt P34949); assay: MPI enzyme activity inhibition – biochemical, fluorescence intensity, coupled assay, primary screen (AID 1209); conditions: purified PMI enzyme, at 20 µM, active compounds read high;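 note: plate controls were DMSO vehicle for no effect and wells lacking substrate for full effect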
Sequence (P34949 whole entry, looked up): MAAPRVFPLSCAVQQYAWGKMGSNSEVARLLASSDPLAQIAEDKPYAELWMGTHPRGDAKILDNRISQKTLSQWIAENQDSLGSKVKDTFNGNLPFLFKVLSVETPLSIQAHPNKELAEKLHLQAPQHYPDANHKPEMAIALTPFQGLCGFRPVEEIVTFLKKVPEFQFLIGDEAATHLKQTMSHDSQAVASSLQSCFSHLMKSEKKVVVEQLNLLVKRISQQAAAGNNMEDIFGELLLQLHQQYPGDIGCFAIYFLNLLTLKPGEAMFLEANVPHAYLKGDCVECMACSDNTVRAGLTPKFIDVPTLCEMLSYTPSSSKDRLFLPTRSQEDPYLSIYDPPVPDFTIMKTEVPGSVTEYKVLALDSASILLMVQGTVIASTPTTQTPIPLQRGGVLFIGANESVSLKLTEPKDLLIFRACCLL

Row | SMILES | inhibition
1 | N#CCN1CCCC(C(N)=O)C1 (centres undefined) | -5.3% (inactive)
2 | COC(=O)c1c(NC(=O)c2cccnc2)sc(C)c1C | -4.9% (inactive)
3 | COc1cc(CNc2ccc3[nH]c(=O)[nH]c3c2)cc(Br)c1OCC(=O)NC(C)(C)C | 29.5% (inactive)
4 | COc1ccc(NC(=O)CCCn2c(=O)c3sccc3n(Cc3ccccc3C)c2=O)cc1 | 6.6% (inactive)
5 | Cc1sc2nc(CSc3n[nH]c(N)n3)[nH]c(=O)c2c1C | -10.2% (inactive)
6 | Oc1cccc(NC(=S)Nc2ccc(SC(F)F)cc2)c1 | 18.1% (inactive)
7 | CC1(C)CC(N2CCCC2)=CC(=[N+]2CCCCCC2)C1 | 62.8% (active)
8 | c1csc(-c2nn3c(C4COc5ccccc5O4)nnc3s2)c1 (centres undefined) | 37.9% (inactive)
9 | O=C(Cc1ccc(Cl)cc1Cl)Nc1cccc(S(=O)(=O)Nc2ccccc2F)c1 | 59% (active)
10 | CN=C(c1ccc(C)cc1)n1c(=S)nc(-c2ccc(C)cc2)n(C)c1=S | 37.7% (inactive)
11 | CCOc1ccc2c(c1)n([O-])c1c([n+]2=O)CCCC1 | 56.8% (active)
12 | CCC(Oc1ccc2c(c1)C(=O)CC(C)(C)O2)C(=O)NCCN1CCCCCC1 (centres undefined) | 20% (inactive)
13 | O=C(COc1ccccc1Cl)NC(=S)Nc1ccc(CN2CCOCC2)cc1 | 17.4% (inactive)
14 | CCC(C)C(=O)N1c2ccccc2C(=C2SC(C(=O)OC)=C(C(=O)OC)S2)C(=S)C1(C)C (centres undefined) | 63.8% (active)
15 | CC(=O)Nc1nc(SCc2ccc(Cl)cc2Cl)n[nH]1 | 2% (inactive)
16 | O=c1[nH]c2ccccc2n2c(-c3ccncc3)nnc12 | 1.8% (inactive)
17 | Cc1ccc(OC(=O)C(F)(F)F)c2c1NCCC2 | 16.6% (inactive)
18 | Cc1ccccc1NC(=O)N1CCC(C(=O)c2ccc(F)cc2)CC1 | -0.8% (inactive)
19 | Cc1ccc2sc(C)[n+](CCCS(=O)(=O)[O-])c2c1 | -3% (inactive)
20 | CC1=NOC(=O)/C1=C/c1ccc(-c2ccc(Cl)cc2)o1 | 21.9% (inactive)
21 | Cc1ccccc1OCC(=O)N(Cc1ccc(N(C)C)cc1)C1CCS(=O)(=O)C1 (centres undefined) | 3.1% (inactive)
22 | O=c1c2ccccc2sn1-c1cc(S(=O)(=O)N2CCOCC2)ccc1N1CCOCC1 | 104% (active)
23 | O=C1/C(=C\c2ccco2)SC(=S)N1c1ccccc1 | 22.8% (inactive)
24 | CCOC(=O)c1sc(NC(=O)CSc2nc(C)cc(C)n2)c(C#N)c1C | 4.2% (inactive)
25 | CC1CCN(C(=O)CCc2nnc(-c3ccccc3)o2)CC1 | 1.6% (inactive)

Row | SMILES | inhibition
26 | COC(=O)c1cc(OC)nc2c1c(=O)n(C)c(=O)n2C | -3.1% (inactive)
27 | Cc1ccc(-c2nc(N)sc2-c2ccc(C)cc2)cc1 | 13.3% (inactive)
28 | N=C1C(c2ccccc2)=C(O)CN1c1cccc(S(N)(=O)=O)c1 | 10.1% (inactive)
29 | CCOc1ccc(CCNC(=O)c2ccc(N3CCCC3=O)cc2)cc1OCC | 1.3% (inactive)
30 | COc1cc(C(=O)ON=C2C(C)=CC(=O)C=C2C)cc(OC)c1OC | 59.4% (active)
31 | O=S1(=O)Nc2c(ccc3cccnc23)-c2ccccc21 | 62% (active)
32 | CCN(CC)C(=S)SSC(=S)N(CC)CC | -2.4% (inactive)
33 | CCOc1cc(C2CC(=O)NC(SCC)=C2C#N)ccc1O (centres undefined) | 9.3% (inactive)
34 | CCNC(=O)c1sc(=S)n(CC)c1N | 6.5% (inactive)
35 | O=[N+]([O-])c1c(NCCO)cc(N2CCCCC2)c2nonc12 | 57.8% (active)
36 | C/C(=N\NC(=O)c1nn(C)c(C)c1Br)c1cccc(NC(=O)c2ccoc2C)c1 | -8.4% (inactive)
37 | O=C(C1CCCN(S(=O)(=O)c2cnc[nH]2)C1)N(CCc1ccccc1)Cc1ccccc1 (centres undefined) | 9.1% (inactive)
38 | CC(C)c1ccc(C2=C(O)c3ccccc3C(=O)C2=O)cc1 | -3.9% (inactive)
39 | COc1ccc(/C=C2\CC/C(=C\c3ccc(OC)c(OC)c3)C2=O)cc1OC | 25.9% (inactive)
40 | C=CCNC(=S)NNC(=O)c1ccc(=O)n(Cc2ccccc2)c1 | -1.4% (inactive)
41 | O=c1nc(Nc2ccc(OCc3ccccc3)cc2)sc2ncccc12 | 3% (inactive)
42 | O=C(C1CCCC1)N1CCC(CO)(Cc2ccccc2Cl)CC1 | 0.9% (inactive)
43 | CCn1c(SCC(=O)N2CCCC2)nc2c(c1=O)SC(C)C2 (centres undefined) | 0.5% (inactive)
44 | CC1(C)CC(N2CCCCC2)=CC(=[N+]2CCCCC2)C1 | 34.9% (inactive)
45 | CC1CCN(c2ccc(NC(=O)Cc3ccccc3)cc2)CC1 | 13.5% (inactive)
46 | CC(C)(Cc1ccc(O)cc1)NC(=O)CC(=O)N=Nc1c(O)[nH]c2cc(Br)ccc12 | 51.6% (active)
47 | O=C(CSc1nc2ccc(S(=O)(=O)N3CCOCC3)cc2[nH]1)N1CCOCC1 | 66% (active)
48 | O=[N+]([O-])c1nn(-c2ccc3c(c2)OCCO3)n(O)c1=NC1CCCCCC1 | 12.3% (inactive)
49 | O=C(CCC1CCCCC1)NCCN1C2=NC[C@H](Cc3ccccc3)N2C[C@H]1Cc1ccc(O)cc1 | 8% (inactive)
50 | COc1ccc(Cn2c(C(F)(F)F)ccc(C(N)=O)c2=O)cc1 | 4.9% (inactive)

Row | SMILES | inhibition
51 | COC(=O)C1=C(C)NC(C)=C([N+](=O)[O-])C1c1ccccc1C(F)(F)F (centres undefined) | -1.2% (inactive)
52 | COc1cccc(NC(=S)N2CCN(c3ccccn3)CC2)c1 | 12.3% (inactive)
53 | CNc1ccc2nnc(C(F)(F)C(F)(F)C(F)(F)F)n2n1 | -0.7% (inactive)
54 | O=c1nc(-c2ccccc2)c2ccccc2[nH]1 | 10.3% (inactive)
55 | Brc1ccc(N=Cc2ccccn2)cc1 | -9.1% (inactive)
56 | CCOC(=O)C1=C(C)NC(C)=C(C(=O)OC)C1c1cccc([N+](=O)[O-])c1 (centres undefined) | 13.5% (inactive) and 1.6% (inactive)
57 | Cc1c(Cc2ccc3c(c2)OCO3)sc(NC(=O)c2ccc3ccccc3c2)c1C(N)=O | 43.1% (inactive)
58 | CC(=O)c1c(C(=O)O)[nH]c(C(=O)O)c1C | 108% (active)
59 | C=CCN(CC=C)C(=O)Nc1ccc2nc(C)sc2c1 | 8.1% (inactive)
60 | CCOC(=O)c1sc(/N=C/c2c(O)ccc3ccccc23)cc1C | 58.3% (active)
61 | CCc1cccc(CC)c1-n1c(SCC(=O)c2c(N)n(C)c(=O)n(C)c2=O)nnc1-c1cccnc1 | 17.2% (inactive)
62 | COCCN1C(=O)Cc2c1nc(N)c1c(N)nc(N3CCN(c4ccc(F)cc4)CC3)c(C#N)c21 | 40.2% (inactive)
63 | CNC(=O)NCC12CC3CC(CC(C3)C1)C2 | 0% (inactive)
64 | Clc1ccc(N=c2ssnc2Cl)cc1 | 78.7% (active)
65 | O=C(NCCc1ccccc1)c1ccccc1NC(=O)C1CC=CCC1C(=O)O (centres undefined) | 5.2% (inactive)
66 | O=C(CCCc1c[nH]c2ccccc12)NCC1COc2ccccc2O1 (centres undefined) | -0.7% (inactive)
67 | CCOC(=O)C1CCCN(c2cc(NCCCO)c([N+](=O)[O-])c3nonc23)C1 (centres undefined) | 32.9% (inactive)
68 | Clc1ccc(-c2ccc(/C=N/Nc3cc(N4CCOCC4)nc(N4CCOCC4)n3)o2)cc1 | 47.2% (inactive)
69 | CC(SCC(=O)Nc1ccc(S(=O)(=O)N2CCCCC2)cc1)C(=O)O (centres undefined) | 3.5% (inactive)
70 | COCCN(C(=O)Cn1nnc2ccccc21)C(C(=O)NC1CCCC1)c1ccc(OC)cc1OC (centres undefined) | -10.6% (inactive)
71 | CCn1c2ccccc2c2nc3cc(C(=O)O)ccc3nc21 | 6.3% (inactive)
72 | CCCn1cc(CN2CCC(Cc3ccccc3)(C(=O)OCC)CC2)c(C)n1 | 5.2% (inactive)
73 | CN(C)/C=N/c1ncc(C(=O)c2ccc(Cl)cc2Cl)s1 | -11.6% (inactive)
74 | Nc1c(C(=O)N2CCCC2)sc2nc3c(cc12)CCCCCC3 | 95% (active)
75 | COC(=O)c1c(-c2cccc(OC)c2)csc1N | 30% (inactive)

Row | SMILES | inhibition
76 | COc1ccc(NC(=S)Nc2ccc3nc(C)c(C)nc3c2)cc1 | 45% (inactive)
77 | O=C(c1ccc(CS(=O)(=O)c2ccc(Br)cc2)o1)N1CCN(C2CCCCC2)CC1 | -9% (inactive)
78 | Cc1cc(-c2ccc(N3C(=O)CCC3=O)c(C)c2)ccc1N1C(=O)CCC1=O | 1.5% (inactive)
79 | CC[n+]1ccccc1/C=C/Nc1ccccc1 | 62% (active)
80 | Cc1oc2c(C)c(O)ccc2c(=O)c1-c1cnn(-c2ccccc2)c1 | -14.8% (inactive)
81 | COc1cccc(-n2c(SCC(N)=O)nc3ccccc3c2=O)c1 | 2.2% (inactive)
82 | Cc1[nH]n(-c2ccccc2)c(=S)c1C=NCCCN=Cc1c(C)[nH]n(-c2ccccc2)c1=S | -3.9% (inactive)
83 | O=C(NC1CCCCC1)c1sc(=S)n2c1[nH]c(=O)c1ccccc12 | 51.2% (active)
84 | Cc1c(N=C2C(=O)Nc3ccccc32)c(=O)n(-c2ccccc2)n1C | 0.4% (inactive)
85 | COc1cc(CNc2ccc3[nH]c(=O)[nH]c3c2)ccc1OCC(=O)NC(C)(C)C | 82.4% (active)
86 | COc1ccc(NC(=O)COC(=O)C(CC(C)C)N2C(=O)C3CC=CCC3C2=O)cc1Cl (centres undefined) | 16.5% (inactive)
87 | COCCN(CC(=O)NCC1CCCO1)C(=O)CCC(=O)Nc1cc(C)ccn1 (centres undefined) | -12.3% (inactive)
88 | Fc1ccc(-c2cc(C(F)(F)F)n3ncnc3n2)cc1 | -18.4% (inactive)
89 | Cc1cc(C)cc(-n2cc(C(=O)O)c(=O)cc2C)c1 | 5.3% (inactive)
90 | Cc1ccc(NC(=O)Nc2c(C)n(C)n(-c3ccccc3)c2=O)cc1C | -4% (inactive)
91 | O=C1c2ccccc2C(=O)N1CCc1c[nH]c2ccc(O)cc12 | 22.1% (inactive)
92 | CCOC(=O)N1CCC(n2c(SCC(=O)NCCC3=CCCCC3)nc3ccccc3c2=O)CC1 | 8.6% (inactive)
93 | Cc1ccc(O)c(C=Nc2cc(C)ccc2O)c1 | 23.1% (inactive)
94 | CC1CCN(C(=O)CSc2nnc(CSc3ncccn3)n2C)CC1 | -8.9% (inactive)
95 | CCN(CC)c1ccc(NC(=O)c2cccc(C)c2)cc1S(=O)(=O)Nc1ccccc1OC | 53.3% (active)
96 | Fc1ccccc1NC(=S)Nc1cccc2cnccc12 | 33.9% (inactive)
97 | Cc1ccc(CNC(=O)Cc2csc(Nc3nc(=S)[nH]c4ccccc34)n2)cc1 | -1.8% (inactive)
98 | Clc1cccc(Cl)c1NC1=NCCN1 | -30.9% (inactive)
99 | O=C1N=C(N2CCCCC2)SC1=C1CCCC1 | 1.2% (inactive)
